Screening data from PubChem BioAssay.
SK-BR-3 tox 24h: SK-BR-3 proliferation inhibitors | SK-BR-3 viability, CellTiter-Glo ATP luminescence, 24 h; hits give low values | 0.47% of 41,000 active | viability, % at 10 µM;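 active = viability at or below the median of all test compounds minus 3 SD, in both replicates if run twice, cut at about 45% in these data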;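 also: 100% = median untreated cell wells and 0% = median positive control drug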
Htt clearance: mutant huntingtin protein clearance | 0.42% of 47,000 active | AID 853 | inhibition, % at 1.5 µM | HeLa Exon1htt(103Q)mCFP, aggregate imaging; zero = plate's median compound well;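 active = inhibition of aggregate fluorescence above about 70%, also judged a hit by eye on the cell image, limit read from the data, passing the limit was not always enough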;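 also: cells exposed to compound for three days before fixation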
* hit, by the source's call; nt = not tested or not shown. In the library only some 0.58% were active in any assay of this set; here they are far more common.

SMILES	SK-BR-3 tox 24h	Htt clearance
C=CCn1c(O)c(C(C)=NCc2cccnc2)c(=O)[nH]c1=O	91.8	34.0
N=C(N)c1c(O)n(C2CCCCC2)c(=O)n(C2CCCCC2)c1=O	2.8*	nt
CCC(=NCCCN(CC)CC)c1c(O)n(-c2ccccc2)c(=O)[nH]c1=O	95.6	-53.0
O=c1c(C=NCc2cccs2)c(O)n(C2CCCCC2)c(=O)n1C1CCCCC1	nt	25.9
C=CCn1c(O)c(C(C)=NCc2cc(OC)cc(OC)c2)c(=O)[nH]c1=O	38.0*	nt
CN(CC1COc2ccccc2O1)c1nc(-c2cccnc2)nc2ccccc12 (configuration not stated)	nt	1.9
Cn1c(O)c(C(c2ccccn2)c2c(O)n(C)c(=S)[nH]c2=O)c(=O)[nH]c1=S	nt	7.3
COc1ccc(CCNC(=O)c2c(N)n(CCN3CCOCC3)c3nc4ccccc4nc23)cc1	120.1	18.8
Cn1ncnc2c(=O)n(C)c(=O)nc1-2	5.5*	nt
Nc1c(C(=O)NCCc2ccccc2)c2nc3ccccc3nc2n1CCN1CCOCC1	2.9*	-22.6
O=C(C(Cc1ccccc1)NS(=O)(=O)c1ccc(F)cc1)N1CCC2(CC1)OCCO2 (configuration not stated)	78.6	-6.8
FC(F)(F)c1ccc2c(c1)NP(=S)(N1CCOCC1)c1nccn1-2 (configuration not stated)	86.3	nt
